Assay in all cases: DAPPL (digital affinity profiling via proximity ligation, sequencing); 10 mM Tris-HCl pH 7.5, 50 mM NaCl, 1 mM DTT, 4% glycerol, room temperature, 30 min; GST-TFs on glutathione beads, 16-mer random dsDNA library, 0.1% formaldehyde crosslink after washing; high values mean tight binding
What all share (conditions): protein: recombinant; tags: N-terminal GST; dsDNA, one strand shown

One experiment has as its target T1, GABPA (Homo sapiens, UniProt Q06546 1-454).
T1 sequence: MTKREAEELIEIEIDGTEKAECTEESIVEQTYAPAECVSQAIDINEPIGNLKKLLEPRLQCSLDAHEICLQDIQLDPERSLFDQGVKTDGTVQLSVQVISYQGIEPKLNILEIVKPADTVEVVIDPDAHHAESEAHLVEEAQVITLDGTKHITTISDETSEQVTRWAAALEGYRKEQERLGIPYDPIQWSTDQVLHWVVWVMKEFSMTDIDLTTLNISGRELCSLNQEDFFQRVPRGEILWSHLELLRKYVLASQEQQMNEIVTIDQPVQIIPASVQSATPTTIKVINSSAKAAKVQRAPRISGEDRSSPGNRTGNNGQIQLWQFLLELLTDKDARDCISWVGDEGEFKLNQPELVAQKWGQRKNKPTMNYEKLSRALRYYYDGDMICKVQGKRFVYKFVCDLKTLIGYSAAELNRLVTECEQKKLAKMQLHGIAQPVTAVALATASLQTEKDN
The procedure, abridged:
(§1)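 Binding signal is each hexamer's read frequency for a factor divided by its frequency in the tag-only sample. The factors were GST-fused human transcription factors from yeast, captured on glutathione beads, DNA-barcoded and pooled with that sample. Pools were incubated with 200 nmole of a random double-stranded 16-mer DNA library in Tris/NaCl/DTT/glycerol buffer at room temperature for 30 min, then washed, crosslinked with 0.1% formaldehyde, proximity-ligated with BsaI/T4 ligase (1 h, 37 °C), PCR-amplified and sequenced on an Illumina NextSeq500.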

The next experiment concerns the target T2, ERG (Homo sapiens, UniProt P11308 1-479).
T2 sequence: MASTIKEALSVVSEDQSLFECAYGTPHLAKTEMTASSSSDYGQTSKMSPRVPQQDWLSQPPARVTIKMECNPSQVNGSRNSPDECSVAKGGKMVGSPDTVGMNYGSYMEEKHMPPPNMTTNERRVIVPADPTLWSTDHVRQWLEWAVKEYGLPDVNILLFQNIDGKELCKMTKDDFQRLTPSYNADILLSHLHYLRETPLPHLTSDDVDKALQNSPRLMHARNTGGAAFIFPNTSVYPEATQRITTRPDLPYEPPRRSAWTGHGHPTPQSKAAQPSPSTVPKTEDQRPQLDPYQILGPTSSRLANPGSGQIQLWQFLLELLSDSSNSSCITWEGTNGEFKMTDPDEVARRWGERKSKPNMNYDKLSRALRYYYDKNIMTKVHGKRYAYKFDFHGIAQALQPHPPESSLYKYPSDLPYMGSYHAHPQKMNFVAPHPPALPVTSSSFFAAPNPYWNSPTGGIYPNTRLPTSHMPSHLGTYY
The method in brief: as §1

Another experiment concerns the target ELF1 (Homo sapiens, UniProt P32519 1-619). The method in brief: as §1
The target of a further experiment is T3, EHF (Homo sapiens, UniProt Q9NZC4 1-300).
T3 sequence: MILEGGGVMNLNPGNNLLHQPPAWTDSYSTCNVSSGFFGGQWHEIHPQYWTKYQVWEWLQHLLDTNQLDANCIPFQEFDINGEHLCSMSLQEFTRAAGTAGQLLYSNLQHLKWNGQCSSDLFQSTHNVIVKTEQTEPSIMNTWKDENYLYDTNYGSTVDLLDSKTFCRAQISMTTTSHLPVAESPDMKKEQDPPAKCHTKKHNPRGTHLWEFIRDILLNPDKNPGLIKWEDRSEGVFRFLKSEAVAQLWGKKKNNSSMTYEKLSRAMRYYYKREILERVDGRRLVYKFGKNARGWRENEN
The method in brief: as §1

For a further experiment, the target named is SPI1 (Homo sapiens, UniProt P17947 1-270). The method in brief:
as §1

The next experiment concerns the target SPIB (Homo sapiens, UniProt Q01892 1-262). The procedure, abridged: as §1
The target in another experiment is T4, SPIC (Homo sapiens, UniProt Q8N5J4 1-248).
T4 sequence: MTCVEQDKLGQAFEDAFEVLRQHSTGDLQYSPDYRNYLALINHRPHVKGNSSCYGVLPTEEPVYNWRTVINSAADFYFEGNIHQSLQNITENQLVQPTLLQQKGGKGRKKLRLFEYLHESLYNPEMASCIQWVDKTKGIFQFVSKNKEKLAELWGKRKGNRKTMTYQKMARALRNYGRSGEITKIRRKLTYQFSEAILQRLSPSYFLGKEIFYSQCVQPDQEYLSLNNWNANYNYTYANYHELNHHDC
The method in brief:
as §1

In a further experiment the target is ELF4 (Homo sapiens, UniProt Q99607 1-663). The procedure, abridged: as §1
Another experiment concerns the target T5, ELK4 (Homo sapiens, UniProt P28324-2 1-405).
T5 sequence: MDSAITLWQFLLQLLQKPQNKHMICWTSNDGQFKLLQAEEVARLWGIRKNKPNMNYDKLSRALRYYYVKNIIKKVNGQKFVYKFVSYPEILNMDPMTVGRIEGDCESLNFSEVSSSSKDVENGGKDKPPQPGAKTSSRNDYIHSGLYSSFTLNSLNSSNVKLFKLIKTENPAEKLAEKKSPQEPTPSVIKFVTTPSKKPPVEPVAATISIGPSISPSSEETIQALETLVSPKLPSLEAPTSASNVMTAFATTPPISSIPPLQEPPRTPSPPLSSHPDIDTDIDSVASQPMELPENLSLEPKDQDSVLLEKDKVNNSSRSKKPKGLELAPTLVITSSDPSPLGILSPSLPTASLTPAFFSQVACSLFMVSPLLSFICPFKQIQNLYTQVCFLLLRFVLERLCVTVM
The method in brief: as §1

The target of a further experiment is T6, ELF3 (Homo sapiens, UniProt P78545 1-371).
T6 sequence: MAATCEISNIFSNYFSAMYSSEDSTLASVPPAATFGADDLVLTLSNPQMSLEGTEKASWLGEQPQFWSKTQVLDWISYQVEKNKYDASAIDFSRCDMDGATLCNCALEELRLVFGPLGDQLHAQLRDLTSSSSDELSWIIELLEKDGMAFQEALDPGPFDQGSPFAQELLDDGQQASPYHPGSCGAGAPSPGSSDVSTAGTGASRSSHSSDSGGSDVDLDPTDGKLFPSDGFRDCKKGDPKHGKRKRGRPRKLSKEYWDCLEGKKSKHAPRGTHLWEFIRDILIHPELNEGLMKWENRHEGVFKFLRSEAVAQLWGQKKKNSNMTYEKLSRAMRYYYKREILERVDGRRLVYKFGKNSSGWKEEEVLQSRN
The method in brief:
as §1

The next experiment addresses T7, ERF (Homo sapiens, UniProt P50548 1-548).
T7 sequence: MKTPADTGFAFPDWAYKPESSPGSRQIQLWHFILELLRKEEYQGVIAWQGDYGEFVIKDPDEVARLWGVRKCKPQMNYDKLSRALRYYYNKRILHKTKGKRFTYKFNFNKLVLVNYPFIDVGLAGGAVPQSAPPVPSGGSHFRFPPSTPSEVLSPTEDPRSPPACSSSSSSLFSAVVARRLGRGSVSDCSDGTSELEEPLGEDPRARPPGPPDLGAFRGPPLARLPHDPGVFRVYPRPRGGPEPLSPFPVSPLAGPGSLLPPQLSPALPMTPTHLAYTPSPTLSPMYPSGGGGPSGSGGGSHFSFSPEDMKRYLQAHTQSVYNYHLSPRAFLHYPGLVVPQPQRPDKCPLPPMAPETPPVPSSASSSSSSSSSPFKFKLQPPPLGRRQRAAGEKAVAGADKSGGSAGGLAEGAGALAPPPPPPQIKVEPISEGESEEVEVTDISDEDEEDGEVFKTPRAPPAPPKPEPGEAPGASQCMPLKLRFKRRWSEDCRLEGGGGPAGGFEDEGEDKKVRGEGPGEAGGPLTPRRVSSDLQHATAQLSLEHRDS
The method in brief: as §1

The target in a further experiment is T8, ETV3L (Homo sapiens, UniProt Q6ZN32 1-361).
T8 sequence: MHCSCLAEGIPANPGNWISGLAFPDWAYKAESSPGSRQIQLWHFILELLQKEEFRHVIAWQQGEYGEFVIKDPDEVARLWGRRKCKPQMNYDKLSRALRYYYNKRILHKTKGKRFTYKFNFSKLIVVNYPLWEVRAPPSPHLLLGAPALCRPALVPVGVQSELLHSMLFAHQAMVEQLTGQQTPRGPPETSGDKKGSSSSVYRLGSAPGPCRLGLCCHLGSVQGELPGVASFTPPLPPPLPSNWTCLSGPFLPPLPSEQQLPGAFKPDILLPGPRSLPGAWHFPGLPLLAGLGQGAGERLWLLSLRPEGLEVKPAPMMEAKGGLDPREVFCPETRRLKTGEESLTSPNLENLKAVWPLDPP
The method in brief:
as §1

In a further experiment the target is T9, ETS2 (Homo sapiens, UniProt P15036 1-469).
T9 sequence: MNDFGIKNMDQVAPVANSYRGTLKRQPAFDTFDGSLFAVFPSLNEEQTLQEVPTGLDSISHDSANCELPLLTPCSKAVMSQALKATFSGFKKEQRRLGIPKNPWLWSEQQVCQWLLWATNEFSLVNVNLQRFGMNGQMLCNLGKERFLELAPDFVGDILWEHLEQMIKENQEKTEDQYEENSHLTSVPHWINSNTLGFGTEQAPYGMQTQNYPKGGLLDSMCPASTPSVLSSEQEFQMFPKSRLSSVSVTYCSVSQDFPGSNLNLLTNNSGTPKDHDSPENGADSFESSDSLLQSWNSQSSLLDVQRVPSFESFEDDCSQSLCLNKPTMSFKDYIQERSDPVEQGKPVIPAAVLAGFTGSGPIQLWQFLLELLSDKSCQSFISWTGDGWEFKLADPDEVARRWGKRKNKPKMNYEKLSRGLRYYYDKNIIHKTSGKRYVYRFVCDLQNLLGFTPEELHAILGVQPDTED
The procedure, abridged:
as §1

The next experiment deals with T10, ETV7 (Homo sapiens, UniProt Q9Y603 1-341).
T10 sequence: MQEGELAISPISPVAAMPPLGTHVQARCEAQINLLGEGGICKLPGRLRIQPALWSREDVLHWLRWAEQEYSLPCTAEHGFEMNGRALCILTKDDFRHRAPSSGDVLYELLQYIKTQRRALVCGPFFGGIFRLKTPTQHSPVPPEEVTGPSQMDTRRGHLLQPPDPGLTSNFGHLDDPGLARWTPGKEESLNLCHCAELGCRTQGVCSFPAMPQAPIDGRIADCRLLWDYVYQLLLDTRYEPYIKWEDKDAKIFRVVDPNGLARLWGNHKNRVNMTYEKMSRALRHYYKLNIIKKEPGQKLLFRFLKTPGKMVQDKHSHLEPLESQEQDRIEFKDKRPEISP
The procedure, abridged: as §1

A further experiment addresses ETV6 (Homo sapiens, UniProt P41212 1-452). The method in brief: as §1

The values below come from PMC7862700, “An all-to-all approach to the identification of sequence-specific readers for epigenetic DNA modifications on cytosine”.

Sequence of ELF1 (P32519 whole entry): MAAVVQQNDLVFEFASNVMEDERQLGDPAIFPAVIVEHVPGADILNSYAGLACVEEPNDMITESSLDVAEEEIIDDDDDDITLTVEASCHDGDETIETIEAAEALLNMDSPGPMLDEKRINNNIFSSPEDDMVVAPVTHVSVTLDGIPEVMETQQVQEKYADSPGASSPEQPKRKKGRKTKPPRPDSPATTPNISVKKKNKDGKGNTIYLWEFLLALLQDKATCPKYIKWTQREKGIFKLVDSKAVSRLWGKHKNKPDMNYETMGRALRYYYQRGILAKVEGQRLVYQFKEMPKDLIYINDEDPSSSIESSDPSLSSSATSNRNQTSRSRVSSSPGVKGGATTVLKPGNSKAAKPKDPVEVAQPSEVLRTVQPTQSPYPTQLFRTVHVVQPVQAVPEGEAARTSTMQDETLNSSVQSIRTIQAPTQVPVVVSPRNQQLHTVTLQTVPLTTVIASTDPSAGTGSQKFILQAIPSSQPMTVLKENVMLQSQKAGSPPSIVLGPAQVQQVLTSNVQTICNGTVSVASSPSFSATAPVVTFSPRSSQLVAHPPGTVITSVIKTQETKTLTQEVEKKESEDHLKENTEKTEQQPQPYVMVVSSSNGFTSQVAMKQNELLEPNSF
Sequence of ETV6 (P41212 whole entry): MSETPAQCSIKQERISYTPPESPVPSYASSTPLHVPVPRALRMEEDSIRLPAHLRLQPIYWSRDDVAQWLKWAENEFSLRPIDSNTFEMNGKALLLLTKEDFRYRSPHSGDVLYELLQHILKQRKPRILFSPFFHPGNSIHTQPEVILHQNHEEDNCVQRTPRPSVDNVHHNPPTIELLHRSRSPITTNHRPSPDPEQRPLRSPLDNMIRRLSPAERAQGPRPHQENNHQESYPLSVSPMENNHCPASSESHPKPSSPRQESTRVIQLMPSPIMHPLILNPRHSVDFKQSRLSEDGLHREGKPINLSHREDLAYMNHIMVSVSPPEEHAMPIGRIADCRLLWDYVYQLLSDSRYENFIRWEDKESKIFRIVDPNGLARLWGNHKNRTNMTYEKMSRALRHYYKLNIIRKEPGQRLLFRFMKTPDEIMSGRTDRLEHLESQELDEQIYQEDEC
Sequence of SPIB (Q01892 whole entry): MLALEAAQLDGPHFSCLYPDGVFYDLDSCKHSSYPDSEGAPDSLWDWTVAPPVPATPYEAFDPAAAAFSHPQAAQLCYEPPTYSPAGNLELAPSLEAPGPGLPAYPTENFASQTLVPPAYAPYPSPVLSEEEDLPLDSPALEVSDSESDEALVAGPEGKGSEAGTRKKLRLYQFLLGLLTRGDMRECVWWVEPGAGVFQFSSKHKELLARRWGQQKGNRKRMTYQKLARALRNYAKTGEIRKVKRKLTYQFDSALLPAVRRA
Sequence of ELF4 (Q99607 whole entry): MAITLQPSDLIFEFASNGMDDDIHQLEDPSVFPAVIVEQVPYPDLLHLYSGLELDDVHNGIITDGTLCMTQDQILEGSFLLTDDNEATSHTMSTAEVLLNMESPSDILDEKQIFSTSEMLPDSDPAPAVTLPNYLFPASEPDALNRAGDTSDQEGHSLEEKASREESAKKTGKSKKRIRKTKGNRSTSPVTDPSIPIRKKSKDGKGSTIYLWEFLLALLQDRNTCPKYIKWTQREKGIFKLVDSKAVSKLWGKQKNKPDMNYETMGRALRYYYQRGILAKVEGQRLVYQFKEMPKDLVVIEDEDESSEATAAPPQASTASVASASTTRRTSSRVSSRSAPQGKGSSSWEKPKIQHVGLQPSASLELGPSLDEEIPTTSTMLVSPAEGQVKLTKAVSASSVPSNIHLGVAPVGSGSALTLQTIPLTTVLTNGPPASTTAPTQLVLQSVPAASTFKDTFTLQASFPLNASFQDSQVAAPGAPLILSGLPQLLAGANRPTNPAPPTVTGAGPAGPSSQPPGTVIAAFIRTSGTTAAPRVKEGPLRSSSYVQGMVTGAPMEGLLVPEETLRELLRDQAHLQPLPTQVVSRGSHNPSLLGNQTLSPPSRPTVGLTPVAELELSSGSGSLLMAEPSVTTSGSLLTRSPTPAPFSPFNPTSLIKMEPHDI

CATTGC: the binding signal was 1.08 fold enrichment (6-mer frequency, TF over GST control) with GABPA; 1.11 fold enrichment (6-mer frequency, TF over GST control) with ERG; 1.09 fold enrichment (6-mer frequency, TF over GST control) with ELF1; 1.15 fold enrichment (6-mer frequency, TF over GST control) with EHF; 1.05 fold enrichment (6-mer frequency, TF over GST control) in the experiment with SPI1; 1 fold enrichment (6-mer frequency, TF over GST control) in the experiment with SPIB. Besides, the binding signal with SPIC was 1.16 fold enrichment (6-mer frequency, TF over GST control); with ELF4, 1.11 fold enrichment (6-mer frequency, TF over GST control); in the experiment with ELK4, 1.04 fold enrichment (6-mer frequency, TF over GST control); in the experiment with ELF3, 1.04 fold enrichment (6-mer frequency, TF over GST control); with ERF it was 1.11 fold enrichment (6-mer frequency, TF over GST control); with ETV3L it was 1.08 fold enrichment (6-mer frequency, TF over GST control). For the same sequence, the binding signal was 1.17 fold enrichment (6-mer frequency, TF over GST control) with ETS2; 1.14 fold enrichment (6-mer frequency, TF over GST control) with ETV7; 1.09 fold enrichment (6-mer frequency, TF over GST control) with ETV6.
